# Screens deposited in PubChem by several laboratories.
# An excerpt weighted towards active compounds, which were near 2.2% of everything screened.
# Ba/F3 V617F tox: loss of viability in JAK2V617F-driven Ba/F3 cells; 1.1% of 220,000 active; inhibition, % at 5.6 µM; Ba/F3 EpoR-JAK2V617F viability, ATP luminescence; AID 1446;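 active means inhibition above the campaign mean plus 3 SD over all tested compounds, cut at about 24% in these data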;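 further: cytokine-independent growth of Ba/F3 cells driven by EpoR plus mutant JAK2; 0% = DMSO-treated cells and 100% = JAK inhibitor I control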
# BaF3 tox: counter-screen for JAK2V617F inhibitors: parental Ba/F3 viability inhibitors. CellTiter-Glo ATP luminescence. inhibition, % at 5.6 µM. 1.1% of 220,000 active;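 active means inhibition above a per-campaign cutoff, the mean inhibition of all tested compounds plus 3 SD, cut at about 27% in these data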;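 further: 0% = DMSO wells and 100% = JAK Inhibitor I control wells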
# IEC-6 tox: counter-screen for KLF5 inhibitors: cytotoxicity in IEC-6 cells; IEC-6 cytotoxicity, luminescence viability; inhibition, % at 5 µM; 0.78% of 290,000 active;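 further: 0% = plate median of test compound wells and 100% = cytotoxic reference compound wells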
# APP transl inh: APP translation inhibition; SH-SY5Y APP 5'UTR-luciferase reporter, luminescence; 0.82% of 190,000 active; inhibition, % at 2 µM;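 active means inhibition above a set limit, derived from the sample mean plus 3 SD, cut at about 45% in these data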
# aSyn UTR inh: MLPCN primary screen, SNCA 5' untranslated region; 0.82% of 300,000 active; alpha-synuclein 5'UTR reporter, inhibitor activity; inhibition, % (tested at 7.5 µM); in the data active means inhibition above about 60%;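 further: H4 neuroglioblastoma cells stably carrying SNCA 5'UTR luciferase fusion; 0% = DMSO wells and 100% = positive control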
# KLF5 inhibitor: kruppel-like factor 5 inhibition; DLD-1 KLF5 promoter-luciferase reporter, luminescence; inhibition, % at 5 µM; 0.23% of 290,000 active; AID 1700;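 active means inhibition above a per-plate limit of that plate's mean compound inhibition plus 3 SD, cut at about 60% in these data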;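 further: 0% = DMSO wells and 100% = LY294002 at 200 µM; higher means less KLF5 promoter-driven luciferase light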
# IEC-6 cytotox cf: confirmation of cytotoxic compounds in rat IEC-6 intestinal epithelial cells; shares compounds with IEC-6 tox; IEC-6 rat intestinal epithelial viability, luminescence; 63% of 1,900 active; inhibition, % at 5 µM;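 further: 0% = vehicle and 100% = reference cytotoxic drug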
# The depositor's hits bear a star; ? = inconclusive; . = no result shown. Unless noted, no stated cut-off is given here; in the data, active means inhibition above about 22%; inactive means the rest.
SMILES,Ba/F3 V617F tox,BaF3 tox,IEC-6 tox,APP transl inh,aSyn UTR inh,KLF5 inhibitor,IEC-6 cytotox cf
O=C(N/N=C/c1ccc(O)cc1O)c1ccc(CN2C(=O)c3cccc4cccc2c34)cc1,19,5,34*,60*,62*,45,52*
COc1ccc(-c2cc(=O)oc3cc(OC(C)C(=O)NCCCn4ccnc4)ccc23)cc1 (centres undefined),.,.,-12,.,33,-15,.
CCOC(=O)c1[nH]c(C)c(C(=O)Nc2ccccc2C)c1C,71*,66*,56*,84*,-27,47,51*
Nc1nc2c(ncn2C2C[C@H](O)[C@@H](CO)O2)c(=O)[nH]1 (some centres undefined),.,.,.,.,-1,.,.
O=C(Cc1ccc(-c2ccccc2)cc1)NCc1cccnc1,18,20,25*,-40,-48,-1,25*
O=C(c1ccc2oc(Cc3ccc(Cl)cc3)nc2c1)N1CCCCC1CCO (centres undefined),.,.,0,.,-6,-9,.
CC(C)c1ccc(NC(=O)CCc2ccccc2)cc1,.,.,29*,.,-389,-64,52*
O=C1CCCc2cc3c(cc21)CC1(C3)Cc2cc3c(cc2C1)C(=O)CCC3,-3,-6,32*,.,-39,17,35*
COc1ccc(-[n+]2c(C)cc(/C=C3\Sc4ccccc4N3C)cc2C)cc1,101*,97*,32*,83*,-3,16,65*
CCN(CC)CCOc1ccc(Br)cc1,0,2,2,1,15,8,.
COc1ccccc1-c1nnc(Nc2nc3c(OC)cccc3s2)o1,72*,76*,69*,87*,81*,59,73*
CCOC(=O)N/N=C/c1c(C)nn(-c2cccc(C(F)(F)F)c2)c1Cl,67*,42*,44*,86*,19,14,53*
O=C(C#Cc1ccccc1)c1ccco1,.,.,101*,.,-141,54,28*
CCc1ccc(S(=O)(=O)/N=C2\C=C(Nc3cccc(C(=O)O)c3)C(=O)c3ccccc32)cc1,.,.,3,.,30,-41,.
NNC(=O)c1cc2ccccc2[nH]1,3,3,32*,90*,55,34,-5
CN(C)c1ccc(CNC(=O)c2cc(S(=O)(=O)N3CCOCC3)cn2C)cc1,.,.,-1,.,0,-19,.
O=C(N/N=C/c1ccco1)c1cc(-c2ccncc2)nc2ccccc12,.,.,31*,.,-27,43,-1
O=C(O)c1ccccc1NC(=O)c1ccccc1Nc1ccccc1,.,.,35*,.,34,21,11
CCn1c(SCC(=O)Nc2cccc(C)c2)nc2ccccc2c1=O,.,.,22*,.,4,-34,7
Clc1ccc(C2=Nn3c(nnc3-c3n[nH]c4c3CCC4)SC2)cc1,55*,50*,32*,89*,58,-10,50*
Brc1ccccc1C1=Nn2c(nnc2-c2ccccc2)SC1,37*,32*,27*,2,?,-5,22
O=C(NCCCn1ccnc1)c1ccc(S(=O)(=O)N2CCCCCC2)cc1,-2,2,-4,1,-9,-3,.
O=C(C[n+]1cc(-c2ccccc2)n2c1CCC2)OCc1ccccc1,1,3,5,-1,10,-18,.
COc1cc2ccccc2cc1C(=O)N/N=C/c1ccc2c(c1)OCO2,.,.,37*,.,-163,35,25*
C=CCOc1ccc2nc(NC(=O)OC)[nH]c2c1,78*,79*,82*,.,66*,51,53*
SMILES,Ba/F3 V617F tox,BaF3 tox,IEC-6 tox,APP transl inh,aSyn UTR inh,KLF5 inhibitor,IEC-6 cytotox cf
Cc1ccc(NC(=O)C(=O)c2ccc(C)cc2)cc1,.,.,-5,.,-208,-127,.
CN1CCN(C(=S)NC(=O)c2ccc(C(C)(C)C)cc2)CC1,0,3,10,17,-21,12,.
COc1ccc(C(=O)Cn2c(=N)n(C)c3ccccc32)cc1,1,-1,15,.,-62,-73,.
CCOc1cc(CNCCc2ccc(S(N)(=O)=O)cc2)ccc1OCC(=O)NC(C)(C)C,-4,-2,-3,10,.,-34,.
Cc1cccc(NNC(=O)C(=O)NNc2cccc(C)c2)c1,-1,-1,34*,.,-7,34,-14
COc1cccc(CN2CCN(c3nc4nonc4nc3NC3CC3)CC2)c1,-1,7,4,-6,7,-11,.
COC(=O)c1cccc(/C=N/NC(N)=S)c1O,0,7,49*,.,-17,54,12
